# Laboratory results: PubChem BioAssay
# Activity calls are given as the source filed them. Unless noted, how the calls were made is not given here.
# Tests used:
# [1] = HepG2 liver cancer cell viability effects, profiling panel, resazurin fluorescence, 24 h, PK04 Diversity Set (AID 1172); conditions: higher = more signal
# [2] = basal S. cerevisiae growth modulation, no modifier, primary screen, OD600, strain BY4716, 24 h, basal condition (AID 1173); conditions: OD600, 24 h, higher = more signal, called active from +8 up or from −8 down
# [3] = MM1S myeloma cell viability, profiling panel, resazurin fluorescence, basal, 24 h, PK04 Diversity Set (AID 1174); conditions: higher = more signal, called active from +8 up or from −8 down;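 further: MM1S multiple myeloma cell line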
# [4] = target: Dihydroorotate dehydrogenase (quinone), mitochondrial (Plasmodium falciparum (isolate 3D7)) (UniProt Q08210); assay: PfDHODH enzyme inhibitors, primary screen, biochemical, C-terminal His tag, absorbance 600 nm (AID 1175); conditions: DCIP absorbance 600 nm, higher = more signal, called active from +8 up or from −8 down;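 further: recombinant parasite enzyme with a five histidine tag at its C terminus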
# [5] = P. aeruginosa biofilm formation inhibitors, primary screen, strain PAO1, LB-PBS medium, absorbance 600 nm (AID 1176); conditions: P. aeruginosa PAO1 growth/biofilm, A600, 12 h; higher = more signal
# [6] = S. cerevisiae RM11-1a growth modifiers, primary screen, strain RM11-1a, OD600, basal, 24 h (AID 1177); conditions: OD600, 24 h, higher = more signal, called active from +8 up or from −8 down;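 further: cultures grown under basal conditions with no added stressor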
# [7] = E. coli acrAB mutant growth effects, primary screen, E. coli filamentation inducers, strain DRC39, OD650, 24 h (AID 1178); conditions: higher = more signal, called active from +8 up or from −8 down;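 further: growth measured as culture turbidity by optical density at 650 nm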
# [8] = E. coli acrAB mutant growth effects, primary screen, E. coli filamentation inducers, strain DRC39, OD650, 48 h (AID 1179);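 further: screen aims at cell division blockers that make cells filament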; conditions: E. coli DRC39 delta-acrAB growth, higher = more signal, called active from +8 up or from −8 down
# [9] = RPMI8226 myeloma cell viability, profiling panel, resazurin fluorescence, basal, 24 h, PK04 Diversity Set (AID 1180); conditions: higher = more signal;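 further: RPMI8826 multiple myeloma cell line at 5000 cells per well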
# [10] = target: E3 ubiquitin-protein ligase XIAP (Homo sapiens) (UniProt P98170); assay: XIAP binders, primary screen, biophysical, small-molecule microarray, fluorescence 635 nm (AID 1181); conditions: small-molecule microarray binding, higher = more signal;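 further: score merges 667 nm emission and signal to noise over triplicate slides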
# [11] = tested on: XIP peptide (Xip251-270) binding; assay: small-molecule binders of XIP peptide, primary screen, biochemical, small-molecule microarray, fluorescence 635/667 nm, 0.1 µg/mL protein (AID 1182); conditions: fluorescent protein binding, 635 nm, higher = more signal, called active from +8 up or from −8 down
# XIP peptide (Xip251-270) = assay: small-molecule binders of XIP peptide, primary screen, biochemical, small-molecule microarray, fluorescence 635/667 nm, 0.5 µg/mL protein (AID 1183); conditions: small-molecule microarray binding, fluorescence 635 nm; higher = more signal
# [12] = Plasmodium falciparum growth inhibition, primary screen, strain 3D7, DAPI fluorescence, 100 nL (AID 1184);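 further: parasites grown inside human red blood cells in medium with human serum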; conditions: P. falciparum 3D7 growth, 3 d, higher = more signal
# [13] = target: Homeobox protein Hox-A13 (Mus musculus) (UniProt Q62424); assay: inhibitors of HoxA13-DNA binding, primary screen, biochemical, fluorescence polarization, labeled oligonucleotide (AID 1185); conditions: 15 min, higher = more signal, called active from +8 up or from −8 down
# [14] = inhibitors of hydroxyurea-induced Chk1 phosphorylation, primary screen, imaging, HeLa, phospho-Chk1 antibody, percent positive cells (AID 1186); conditions: hydroxyurea-induced phospho-Chk1 immunofluorescence imaging, higher = more signal
# [15] = inhibitors of hydroxyurea-induced Chk1 phosphorylation, primary screen, imaging, HeLa, phospho-Chk1 nuclear intensity (AID 1187); conditions: hydroxyurea-induced phospho-Chk1 immunofluorescence imaging, higher = more signal
# Chain of Homeobox protein Hox-A13 (Mus musculus) (Q62424 whole entry, looked up): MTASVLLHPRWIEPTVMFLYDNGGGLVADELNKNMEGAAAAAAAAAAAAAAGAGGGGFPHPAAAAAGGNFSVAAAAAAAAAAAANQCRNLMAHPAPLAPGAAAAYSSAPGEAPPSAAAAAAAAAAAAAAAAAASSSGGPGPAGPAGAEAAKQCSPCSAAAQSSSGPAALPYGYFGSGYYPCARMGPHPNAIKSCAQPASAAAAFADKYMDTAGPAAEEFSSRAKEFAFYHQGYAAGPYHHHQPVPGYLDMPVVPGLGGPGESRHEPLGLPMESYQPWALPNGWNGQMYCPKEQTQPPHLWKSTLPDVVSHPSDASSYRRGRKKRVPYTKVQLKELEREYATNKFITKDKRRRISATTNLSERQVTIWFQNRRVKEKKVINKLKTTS
# Chain of E3 ubiquitin-protein ligase XIAP (Homo sapiens) (P98170 whole entry, looked up): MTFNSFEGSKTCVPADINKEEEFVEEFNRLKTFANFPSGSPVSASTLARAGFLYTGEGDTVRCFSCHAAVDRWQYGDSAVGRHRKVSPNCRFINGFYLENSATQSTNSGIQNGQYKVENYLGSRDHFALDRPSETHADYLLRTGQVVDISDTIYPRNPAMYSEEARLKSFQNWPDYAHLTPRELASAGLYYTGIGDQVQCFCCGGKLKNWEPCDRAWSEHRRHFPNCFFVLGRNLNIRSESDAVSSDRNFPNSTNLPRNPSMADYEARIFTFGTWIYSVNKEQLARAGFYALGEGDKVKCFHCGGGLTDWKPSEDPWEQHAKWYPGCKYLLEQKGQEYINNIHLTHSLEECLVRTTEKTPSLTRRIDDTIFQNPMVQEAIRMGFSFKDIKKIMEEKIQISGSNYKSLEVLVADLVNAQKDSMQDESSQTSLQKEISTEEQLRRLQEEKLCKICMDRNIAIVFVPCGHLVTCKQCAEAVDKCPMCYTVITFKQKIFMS
# Chain of Dihydroorotate dehydrogenase (quinone), mitochondrial (Plasmodium falciparum (isolate 3D7)) (Q08210 whole entry, looked up): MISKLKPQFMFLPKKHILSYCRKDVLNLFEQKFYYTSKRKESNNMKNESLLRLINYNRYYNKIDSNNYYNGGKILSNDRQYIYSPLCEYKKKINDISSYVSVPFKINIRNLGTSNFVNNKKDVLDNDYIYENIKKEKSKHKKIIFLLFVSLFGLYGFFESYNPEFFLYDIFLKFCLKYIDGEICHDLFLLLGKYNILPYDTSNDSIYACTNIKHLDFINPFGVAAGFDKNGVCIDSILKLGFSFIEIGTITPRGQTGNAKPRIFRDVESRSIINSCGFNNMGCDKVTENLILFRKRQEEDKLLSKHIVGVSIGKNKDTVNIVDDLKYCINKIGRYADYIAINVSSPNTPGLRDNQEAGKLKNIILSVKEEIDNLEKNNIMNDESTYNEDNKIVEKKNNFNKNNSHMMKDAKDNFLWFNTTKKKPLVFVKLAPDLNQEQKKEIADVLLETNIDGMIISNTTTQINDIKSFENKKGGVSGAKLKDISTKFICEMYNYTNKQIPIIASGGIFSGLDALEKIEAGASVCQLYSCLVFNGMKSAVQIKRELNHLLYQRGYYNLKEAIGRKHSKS
SMILES,z-score [1],z-score [2],z-score [3],composite z-score [4],z-score [5],z-score [6],z-score [7],z-score [8],z-score [9],composite z-score [10],composite z-score [11],composite z-score (XIP peptide (Xip251-270)),z-score [12],z-score [13],z-score [14],z-score [15]
NC(=O)[C@H]1[C@@H]2C(=O)O[C@@H](c3ccccc3)[C@@H](c3ccccc3)N2[C@@H](c2ccc(OCCO)cc2)[C@]12C(=O)Nc1ccc(C#CCCO)cc12,-0.0423,0.704 (inactive),-0.245 (inactive),-0.624 (inactive),0.35 (inactive),1.78 (inactive),-0.0157 (inactive),0.0992 (inactive),-0.169,-0.0884,0.32 (inactive),0.357,0.358,-4.68 (inactive),-0.317 (inactive),-0.838 (inactive)
CC(C)N1C(=O)c2ccccc2[C@@H](C(=O)NCCN2CCOCC2)[C@@H]1c1ccc(CO)cc1,-0.229,0.525 (inactive),-0.401 (inactive),0.184 (inactive),0.429 (inactive),0.985 (inactive),0.0059 (inactive),-0.434 (inactive),-0.0956,-0.465,0.122 (inactive),0.0961,-0.22,-4.17 (inactive),-0.0809 (inactive),-0.264 (inactive)
CC1CC/C=C\[C@H]2OC34C=CCN(Cc5ccccc5)C(=O)[C@H]3N(C(CO)C(C)C)C(=O)[C@@H]4C2C(=O)O1 (some centres undefined),0.145,0.325 (inactive),0.325 (inactive),-0.841 (inactive),0.205 (inactive),0.558 (inactive),0.426 (inactive),0.523 (inactive),0.775,-0.211,0.0855 (inactive),-0.555,0.597,-5.14 (inactive),-0.0785 (inactive),-0.204 (inactive)
CCOC(=O)C[C@H]1[C@H](OC(=O)c2ccc(C(=O)c3ccccc3)cc2)[C@@H](NC(=O)C2CCCCC2)c2cc(OCCCO)ccc2N1C(=O)c1ccc2ccccc2n1,0.547,-0.108 (inactive),0.491 (inactive),-1.63 (inactive),-0.312 (inactive),0.86 (inactive),0.297 (inactive),0.991 (inactive),0.0839,-0.0141,-0.482 (inactive),0.368,-1.69,-0.814 (inactive),-0.739 (inactive),-0.573 (inactive)
COc1ccccc1CN1C(=O)c2ccccc2[C@](Cc2ccccc2I)(C(=O)O)[C@@H]1c1ccc(CO)cc1,-0.569,-1.49 (inactive),-0.0504 (inactive),-0.0436 (inactive),0.416 (inactive),0.0183 (inactive),0.706 (inactive),0.602 (inactive),0.437,0.133,0.382 (inactive),0.798,-0.0897,-5.51 (inactive),-0.138 (inactive),0.142 (inactive)
CC1CC/C=C\[C@H]2OC34C=CCN(c5ccc(Cl)cc5)C(=O)[C@H]3N(C(C)CO)C(=O)[C@]4(C)C2C(=O)O1 (some centres undefined),0.66,-0.876 (inactive),0.535 (inactive),0.291 (inactive),-0.428 (inactive),0.33 (inactive),1.31 (inactive),1.48 (inactive),0.555,0.3,-0.103 (inactive),-0.279,-0.111,-4.76 (inactive),0.558 (inactive),-0.11 (inactive)
C=CC[C@@H](OC(=O)Nc1ccc(SC)cc1)c1ccc(O)c(F)c1,-0.227,-15.5 (active),-2.32 (inactive),-1.9 (inactive),1.57 (inactive),-6.97 (inactive),1.75 (inactive),1.38 (inactive),-0.872,-0.02,0.452 (inactive),0.257,-0.671,-1.19 (inactive),-0.12 (inactive),0.539 (inactive)
CC(=O)N1CC2(CC2)CC1c1ccccc1 (centres undefined),-0.603,1.12 (inactive),-1.89 (inactive),-0.448 (inactive),0.535 (inactive),0.0303 (inactive),-0.88 (inactive),-0.206 (inactive),-1.36,0.0116,0.485 (inactive),0.915,-0.0608,-1.06 (inactive),0.465 (inactive),0.444 (inactive)
COC(=O)[C@@]1(Cc2ccc(F)cc2)[C@H]2c3cc(C(=O)N4CCCC4)n(CCc4c[nH]c5ccccc45)c3C[C@H]2CN1C(=O)c1ccccc1,-1.03,1.74 (inactive),-2.23 (inactive),-0.106 (inactive),0.343 (inactive),0.0323 (inactive),-1.4 (inactive),-0.319 (inactive),-2.94,-0.018,0.0236 (inactive),0.714,-1.55,-3.15 (inactive),0.916 (inactive),0.634 (inactive)
NC(=O)NCC#Cc1ccc2c(c1)[C@]1(C(=O)N2)[C@H](c2ccccc2OCCO)N2[C@H](c3ccccc3)[C@H](c3ccccc3)OC(=O)[C@H]2[C@@H]1C(=O)O,1.87,-0.462 (inactive),0.877 (inactive),-1.96 (inactive),-0.0199 (inactive),-0.246 (inactive),0.614 (inactive),-0.727 (inactive),0.327,-0.287,0.654 (inactive),0.418,-0.373,-7.04 (inactive),0.109 (inactive),0.239 (inactive)
COCCCNC(=O)[C@@]1(Sc2ccc(C)cc2)CC(=O)N(C2Cc3ccccc3C2)[C@@H]1c1ccc(CO)cc1,0.183,-0.153 (inactive),0.307 (inactive),-0.277 (inactive),0.779 (inactive),-1.35 (inactive),0.897 (inactive),0.568 (inactive),0.222,-0.0367,0.33 (inactive),0.446,-1.52,-3.56 (inactive),-0.0691 (inactive),0.0579 (inactive)
O=C1CS(=O)(=O)C(c2cccc([N+](=O)[O-])c2)N1c1ccccc1 (centres undefined),0.946,-1.3 (inactive),0.973 (inactive),-1.21 (inactive),0.627 (inactive),-0.818 (inactive),1.16 (inactive),1.21 (inactive),0.511,0.0055,0.784 (inactive),0.263,0.66,0.011 (inactive),-0.346 (inactive),-0.291 (inactive)
CCC1=C2CN(Cc3ccccc3)[C@@H](C(=O)Cc3ccccc3)C2C=CCC1 (some centres undefined),0.999,-3.13 (inactive),-0.192 (inactive),-3.14 (inactive),-1.61 (inactive),0.129 (inactive),0.941 (inactive),-0.0333 (inactive),-0.0509,0.0554,0.932 (inactive),0.758,-1.75,-4.07 (inactive),0.313 (inactive),-0.119 (inactive)
CCOC(=O)C[C@H]1[C@H](OC(=O)c2ccc(C(=O)c3ccccc3)cc2)[C@@H](NC(=O)c2ccc(-c3ccccc3)cc2)c2cc(OCCCO)ccc2N1C(=O)Cc1ccc(OC)cc1,0.247,0.401 (inactive),-0.176 (inactive),0.25 (inactive),-0.358 (inactive),0.225 (inactive),-0.224 (inactive),0.424 (inactive),-0.0952,-0.0994,-0.555 (inactive),-0.187,-0.75,-1.41 (inactive),0.0183 (inactive),0.25 (inactive)
COc1ccc([Si](C)(C)[C@@H]2[C@@H](CCO)O[C@]3(C(=O)N(Cc4ccccc4)c4ccc(N5C(=O)c6cccc7cccc5c67)cc43)[C@H]2C)cc1,-0.0019,0.282 (inactive),0.274 (inactive),-0.488 (inactive),2.24 (inactive),4.59 (inactive),2.16 (inactive),1.45 (inactive),-0.298,-0.152,0.533 (inactive),0.541,-2.76,-0.268 (inactive),-0.991 (inactive),-0.379 (inactive)
CC(C)c1ccc(NN2C(C(O)c3ccc(C#N)cc3)C=CC3C(=O)N(c4ccccc4)C(=O)C32)cc1 (centres undefined),-2,-1.67 (inactive),-1.26 (inactive),-0.0438 (inactive),1.94 (inactive),1.15 (inactive),-0.526 (inactive),-0.926 (inactive),-1.48,-0.152,0.105 (inactive),0.752,0.109,-2.79 (inactive),0.879 (inactive),0.815 (inactive)
COc1ccc([Si](C)(C)[C@@H]2[C@@H](CC(=O)N(CCO)Cc3ccccc3)O[C@]3(C(=O)N(Cc4cccc(N5CCCCC5=O)c4)c4ccccc43)[C@H]2C)cc1,-0.369,0.594 (inactive),-1.72 (inactive),-1 (inactive),1.63 (inactive),2.63 (inactive),0.899 (inactive),0.246 (inactive),-1.74,-0.138,0.0247 (inactive),0.709,-2.44,-1.13 (inactive),0.405 (inactive),0.797 (inactive)
COc1cc2c(cc1O)C(c1ccc(CN3CCCC3)cc1)N(Cc1cc3c(cc1Br)OCO3)CC2 (centres undefined),0.686,-0.714 (inactive),-1.44 (inactive),-0.296 (inactive),-0.0218 (inactive),-0.365 (inactive),-1.36 (inactive),-1.01 (inactive),0.174,-0.123,0.0473 (inactive),0.723,-2.36,-1.73 (inactive),0.055 (inactive),0.174 (inactive)
COCCOC(=O)N1C(=O)[C@@]2(c3cc(C#CC4=CCCCC4)ccc31)[C@H](c1ccccc1OCCO)N1[C@H](c3ccccc3)[C@H](c3ccccc3)OC(=O)[C@H]1[C@@H]2C(=O)N1CCN(c2ncccn2)CC1,0.574,0.456 (inactive),0.411 (inactive),-0.184 (inactive),1.56 (inactive),0.756 (inactive),0.259 (inactive),-1.22 (inactive),0.0816,-0.124,0.735 (inactive),0.55,-1.86,1.02 (inactive),-0.333 (inactive),-0.385 (inactive)
